# Assay results reported in the supplement of paper PMC7801607.
# Tests used:
# CHO = assay: % viability of CHO cells (MTT); higher = less toxic; details: 48 h
# Summary of the method: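 CHO cells were seeded at 10^6 cells/well in 200 µL and left overnight to attach. The medium was then replaced with fresh medium containing compound at 2 or 20 µM for 48 h. Survival was read colorimetrically with the tetrazolium (MTT) assay. Percent viability was expressed relative to untreated cells.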
# HepG2-A16-CD81 = assay: % inhibition of HepG2 viability (CellTiter-Glo); higher = more toxic; details: 5 µM
# [1] = system: Plasmodium falciparum NF54 stage IV/V gametocytes; assay: % inhibition of gametocyte viability (PrestoBlue); higher = more inhibition; details: 48 h
# Summary of the method: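 Stage IV/V NF54 gametocytes (2% gametocytaemia, 5% haematocrit, 100 µL/well) were exposed to compound at 1 or 5 µM. Incubation was 48 h at 37 °C, stationary and hypoxic, followed by 10 µL PrestoBlue for 2 h. Fluorescence at 612 nm was read on 70 µL of transferred supernatant. Percent inhibition of gametocyte viability was normalised to DMSO and kill controls from a single run.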
# [2] = system: Plasmodium falciparum NF54 asexual blood stage; assay: % inhibition of asexual blood stage proliferation (pLDH); higher = more inhibition; details: 72 h
# Summary of the method: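 Plasmodium falciparum NF54 ring-stage cultures (1% haematocrit, 2% parasitaemia) were exposed to compound at 2 or 20 µM in 96-well plates. Incubation was 72 h at 37 °C under 4% CO2, 3% O2 and 93% N2. Survival was read colorimetrically at 620 nm with the parasite lactate dehydrogenase assay. Percent inhibition of asexual proliferation was normalised to DMSO and kill controls, and the screen was run on two separate occasions.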
# [3] = system: Plasmodium falciparum NF54 stage IV/V gametocytes; assay: % inhibition of gametocyte viability (ATP bioluminescence); higher = more inhibition; details: 24 h
# Summary of the method: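 In 96-well plates, compound at 1 or 5 µM was added to 30,000 density-gradient-enriched stage IV/V NF54 gametocytes per well and incubated for 24 h at 37 °C. ATP readout used the Promega BacTiter Glo bioluminescence system. Percent inhibition of gametocyte viability comes from a single run, normalised to control wells.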
# [4] = system: Plasmodium falciparum NF54 stage IV/V gametocytes; assay: % inhibition of gametocyte viability (luciferase reporter); higher = more inhibition; details: 48 h
# Summary of the method: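 Percent inhibition was normalised to controls from a single run. Stage IV/V gametocytes of the NF54-Pfs16-GFP-Luc line, at 2% gametocytaemia and 2% haematocrit, were exposed to compound at 1 or 5 µM for 48 h at 37 °C under stationary, hypoxic conditions. Luminescence was then read from 30 µL lysate mixed with 30 µL Promega luciferin substrate on a GloMax-Multi+ reader with 10 s integration.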
# [5] = system: Plasmodium berghei ANKA liver stage in HepG2-A16-CD81; assay: % inhibition of liver stage parasite viability (luciferase); higher = more inhibition; details: 5 µM; 48 h
# Experimental: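 Single-concentration screen of the MMV Pandemic Response Box. P. falciparum NF54 asexual blood stages: pLDH assay, 72 h at 37 °C, 2 and 20 µM, n=2. Stage IV/V gametocytes (NF54): luciferase reporter (NF54-Pfs16-GFP-Luc, 48 h), ATP bioluminescence (24 h) and PrestoBlue (48 h) at 1 and 5 µM, n=1. P. berghei liver stage (luciferase in HepG2-A16-CD81, 48 h post infection) at 5 µM, n=4. All normalised to DMSO and kill controls as % inhibition.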
# 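Wherever % inhibition of HepG2 viability (CellTiter-Glo) is given: HepG2-A16-CD81 hepatoma cells plated as in the liver-stage assay but without sporozoites, with DMSO wells as negative and 25 µM puromycin as positive control.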
SMILES,% viability of CHO cells (CHO; 2 µM) [%],% viability of CHO cells (CHO; 20 µM) [%],% inhibition of HepG2 viability (HepG2-A16-CD81) [%],% inhibition of gametocyte viability ([1]; 1 µM) [%],% inhibition of gametocyte viability ([1]; 5 µM) [%],% inhibition of asexual blood stage proliferation ([2]; 2 µM) [%],% inhibition of asexual blood stage proliferation ([2]; 20 µM) [%],% inhibition of gametocyte viability ([3]; 1 µM) [%],% inhibition of gametocyte viability ([3]; 5 µM) [%],% inhibition of gametocyte viability ([4]; 1 µM) [%],% inhibition of gametocyte viability ([4]; 5 µM) [%],% inhibition of liver stage parasite viability [5] [%]
NCCCc1ccccc1C(=O)Nc1ncc([N+](=O)O)s1,104,62.7,0.282,32.9,23.9,-16.4,-1.52,0.0401,< 0,< 0,< 0,7.1
OC[C@@H]1CC[C@H](n2cnc3c(O)ncnc32)O1,119,114,-1.26,1.35,4.95,47.1,26.7,< 0,< 0,0.0967,< 0,18.8
O=S(=O)(NCB(O)O)c1ccc(-c2nnn[nH]2)cc1C(F)(F)F,86.3,66.1,3.27,18,9.79,29.1,28.6,< 0,< 0,1.13,3.64,29.3
CCCCc1ccc(-c2cc(C(=O)O)cc(-c3ccc(Cl)cc3)n2)cc1,93.4,108,14.4,9.55,12.3,43,102,< 0,< 0,0.176,8.67,40
O=C(N[C@H](Cc1cccc2ccccc12)C(=O)NCCc1c[nH]cn1)C1Cc2ccccc2C1,95.1,97.8,0.483,2.53,32.6,23,81.3,2.29,1.33,< 0,2.07,21.8
NCC(=O)Nc1ccc(-n2nc(C(F)(F)F)cc2-c2ccc3c(ccc4ccccc43)c2)cc1,124,64.1,9.92,22.9,12.6,1.4,67.6,31,93.6,< 0,< 0,20.2
Cc1nc2ccc(Oc3ccccc3)cc2c2c1CCN2CCc1ccccc1,77.5,-1.21,2.52,1.5,60,75.9,110,20.1,93.2,33,63.3,27
CC(=O)N1CCN(c2ccc(OCC3COC(Cn4ccnc4)(c4ccc(Cl)cc4Cl)O3)cc2)CC1 (stereo not drawn),105,60.1,0.653,6.22,< 0,2.92,64.4,< 0,< 0,< 0,< 0,16.4
O=C(Nc1ccc(N2CCN(C(=O)c3ccccc3)CC2)cc1)c1ccc2c(c1)OCO2,114,113,38.8,5.65,< 0,62.9,44.8,0.482,< 0,9.21,< 0,33.5
CCCCCCCc1[nH]c2ccccc2c(=O)c1O,96.8,107,24.8,< 0,< 0,22.4,83.6,< 0,< 0,< 0,< 0,72.5
CN(C/C=C/C#CC(C)(C)C)Cc1cccc2ccccc12,101,117,-4.35,< 0,< 0,-1.71,61.2,< 0,< 0,< 0,< 0,29.1
C[Si]1(C)CCN(Cc2cc(-c3ccc(Cl)cc3)n(-c3ccc(Cl)cc3)n2)CC1,108,71.6,5.65,28.8,68.7,57,59.2,3.88,81,3.92,31.2,33.3
CC(C)(C)c1ccc(Oc2ccc(N)cc2)cc1,130,58.8,-4.14,< 0,67,-4.84,55.8,< 0,< 0,66.9,89.3,54.4
Clc1cccc(-c2nnc(-c3ccccc3)o2)c1,98.4,113,-5.12,< 0,< 0,9.27,15.9,< 0,< 0,< 0,30.2,-89.2
O=C(NC1CCCc2c1[nH]c1ccc(Cl)cc21)c1ccccn1 (stereo not drawn),96.3,102,20.7,< 0,6.95,20.6,37.5,< 0,< 0,< 0,< 0,2.22
Cn1cc(NC(=O)c2cc(NC(=O)c3ccc(/C=C/c4cnc5ccccc5c4)cc3)cn2C)cc1C(=O)NCCN1CCOCC1,34.6,14.9,-5.82,18.3,55.1,68.7,94,22.3,15.5,64.1,67.1,85.8
Nc1nc(O)ncc1F,118,21.7,0.135,3.77,< 0,-11,-2.89,< 0,< 0,< 0,< 0,7.9
Cc1ccc(S(=O)(=O)Nc2cccc3cccnc23)cc1,76,-0.468,-5.32,13.9,< 0,55,103,< 0,47.3,< 0,5.04,27.6
O=C(N[C@H](CCS)C(=O)N[C@H](Cc1ccccc1)C(=O)O)c1cc2ccccc2[nH]1,78.3,74.3,-0.7,< 0,< 0,1.01,7.64,< 0,< 0,< 0,12,5.97
